# Assay results reported in the supplement of paper PMC7156485.
# ± gives the standard deviation of the averaged measurements.
# Experiments:
# Details in all cases: concentration: 10 µM; 24 h
# HCC1569 [1] = experiment: cell number relative to DMSO (% of DMSO); higher = more cells (less growth inhibition / toxicity)
# How it was run: (§1)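 Cell number or H1.0 nuclear intensity appears as percent of the plate control, based on the median of replicates. Measurements came from HCC1569 and TDF cells exposed in triplicate to compounds at 10 µM for 24 h at 37 °C, then imaged in six fields per well at ×10. Positional effects were smoothed out of HCC1569 values.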
# TDF [2] = experiment: as above
# How it was run: as §1
# TDF [3] = experiment: H1.0 immunofluorescence intensity relative to DMSO (% of DMSO); higher = stronger H1.0 induction, active = 120 or more
# How it was run: as §1
# HCC1569 [4] = experiment: H1.0 immunofluorescence intensity relative to DMSO (% of DMSO); higher = stronger H1.0 induction, active = 140 or more
# How it was run: as §1
# 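For H1.0 immunofluorescence intensity relative to DMSO in this document: TDF is a line of transformed human dermal fibroblasts of mesenchymal origin.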
# 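For cell number relative to DMSO in this document: TDF denotes transformed human dermal fibroblasts of mesenchymal origin.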
Compound,cell number (HCC1569 [1]),cell number (TDF [2]),H1.0 immunofluorescence intensity (TDF [3]),H1.0 immunofluorescence intensity (HCC1569 [4])
CCOc1nc(NC(=O)Cc2cc(OC)ccc2OC)cc(N)c1C#N [JNK Inhibitor VIII],97.9,104,92.7 (inactive),120 (inactive)
CCCCNc1cc(C(=O)O)cc(S(N)(=O)=O)c1Oc1ccccc1 [Bumetanide],102.7 ± 0.95,105 ± 2,96.4 (inactive),100 (inactive)
CCCCCCCCCCCCCCC(O)C(O)C(CO)NC(C)=O (stereo unspecified) [C2 Phytoceramide],79.1,86.5,110 (inactive),101 (inactive)
O=c1[nH]c(=O)n(C2CC(O)C(CO)O2)cc1Br (stereo unspecified) [5-Bromo-2'-deoxyuridine],99,106,95.7 (inactive),105 (inactive)
CCC(NC(C)C)C(O)c1ccc(O)c2[nH]c(=O)ccc12.Cl (stereo unspecified) [Procaterol.HCl],101,105,83.2 (inactive),112 (inactive)
N=c1nc(N2CCCCC2)cc(N)n1O [Minoxidil],99.9 ± 3.1,105 ± 3.1,92 (inactive),103 (inactive)
CCCCCC(=O)C=CC1C(O)CC(=O)C1CC=CCCCC(=O)O (stereo unspecified) [15-keto-prostaglandin E2],100,108,89.3 (inactive),90.9 (inactive)
Cc1ccc2c(c1)C(N1CCN(C)CC1)=Nc1cccnc1N2,103,102,89.8 (inactive),99 (inactive)
"Nc1ccc2c3c(cccc13)C(=O)NC2=O [4-Amino-1,8-naphthalimide]",94.1,77.8,104 (inactive),150 (active)
